From PubChem BioAssay (NCI)
About 83,000 compounds went through this panel and 20% of them were active in at least one assay; those are over-represented in the sample as a whole.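 96-well plates, one dose, 48 hours. Percent growth reported; active if below 10.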 Active and inactive are the calls of the source.

Each compound was assayed on SW-620 colon (assay: NCI-60 one-dose screen, 48 h (100 = growth as untreated, 0 = no growth, -100 = all killed)). Conditions: 10 µM unless noted.

| SMILES | growth |
| --- | --- |
| Cc1cscc(C)c1=S | 50.5% (inactive) |
| O=C(O)C1CN(c2cccc(Cl)c2)N(c2cccc(Cl)c2)C1=O (stereo not given) | 97.8% (inactive) |
| CCNC(=O)Oc1ccc(/C(=C(/C)Cc2ccc(OC)cc2)c2ccc(OCCN3CCCC3)cc2)cc1 | 81.4% (inactive) |
| CC[C@H](C)[C@H](NC(=O)[C@H](CCCNC(=N)N)NC(=O)[C@H](Cc1c[nH]c2ccccc12)NC(=O)[C@@H](NC(=O)[C@H](CCCCN)NC(=O)[C@H](CCCCN)NC(=O)[C@@H](NC(=O)[C@@H](NC(=O)[C@@H](NC(=O)[C@H](CCCCN)NC(=O)[C@H](Cc1ccccc1)NC(=O)[C@H](CCCCN)NC(=O)[C@H](CCCCN)NC(=O)[C@H](Cc1ccccc1)NC(=O)[C@@H](NC(=O)[C@@H](N)CCCCN)[C@@H](C)CC)[C@@H](C)O)[C@@H](C)CC)[C@@H](C)CC)C(C)C)C(=O)N[C@@H](Cc1ccccc1)C(=O)NCC(=O)N[C@@H](CCCNC(=N)N)C(=O)N[C@@H](Cc1ccccc1)C(N)=O | -14.9% (active) |
| CC1O[C@@H]2C[C@@](O)([C@H]1O)n1c3ccccc3c3c4c(c5c6ccccc6n2c5c31)C(=O)NC4=O (stereo not given in full) | 35.4% (inactive) |
| Cc1nc2sc(C(=O)Nc3cccc(Cl)c3)c(N)c2cc1C(O)c1ccccc1 (stereo not given) | 33.1% (inactive) |
| CC(C(=O)O)n1c(O)c(C=Nc2cccnc2)sc1=S (stereo not given) | 102% (inactive) |
| O=C(N/N=C/c1ccc(Cl)cc1Cl)c1ccc2nc(-c3ccc(Cl)cc3)[nH]c2c1 | -28.3% (active) |
| O=C(Cn1nnc([N+](=O)[O-])n1)c1ccccc1 | 91.1% (inactive) |
| O=C1NC(=Nc2ccc(O)cc2)S/C1=C\c1cccs1 | 27.2% (inactive) |
| NC(=O)c1ccc(NC(=O)c2oc3ccccc3c2-c2cnn(-c3ccccc3)c2)cc1 | 12.8% [50 µM] (inactive) |
| CCOC(=O)/C=C/c1c(C)[nH]c(=O)[nH]c1=O | 56.7% (inactive) |
| Cc1cccc(NC(=O)CSc2nc3ccc([N+](=O)[O-])cc3[nH]2)c1 | 97.9% (inactive) |
| NS(=O)(=O)c1ccc(N/C=C/C(=O)c2cc3ccccc3oc2=O)cc1 | 95.5% (inactive) |
| C=CC(C)(O)CC/C=C(\CO)C(=O)OC1C(C)OC(O[C@](C)(C=C)CC/C=C(\CO)C(=O)O[C@H]2C[C@@]3(C(=O)OC4OC(CO)C(O)C(O)C4OC4OC(C)C(OC5OC(CO)C(O)C5O)C(OC5OC(CO)C(O)C(O)C5O)C4O)C(CC2(C)C)C2=CCC4[C@@]5(C)CC[C@H](OC6OC(COC7OC(C)C(O)C(O)C7OC7OCC(O)C(O)C7O)C(O)C(O)C6NC(C)=O)C(C)(C)C5CC[C@@]4(C)[C@]2(C)C[C@H]3O)C(O)C1O (stereo not given in full) | -43.2% (active) |
| Nc1nc(C(=O)N/N=C/c2ccc(N3CCOCC3)cc2)nn1-c1ccc(S(N)(=O)=O)cc1 | 99.9% (inactive) |

The compounds below were run on MCF7 breast in the same assay as above. Conditions: 10 µM unless noted.

| SMILES | growth |
| --- | --- |
| O=S(=O)(c1ccccc1)N1CCCN(c2nc(-c3ccccc3)nc3nc(-c4ccccc4)oc23)CC1 | 90.8% (inactive) |
| Cc1cc2oc(=O)cc(CP(=O)(O)O)c2cc1O | 88.9% (inactive) |
| COC(=O)c1ccc2c(c1)c1c(C)c3ccncc3c(C)c1n2C | 8.59% (active) |
| CCOC(=O)N1CCN(S(=O)(=O)c2oc(-c3ccc(Cl)cc3)nc2C#N)CC1 | 62.2% (inactive) |
| CC(CN)[C@@H]1CC[C@]2(CO)CC[C@]3(C)[C@H](CC[C@@H]4[C@@]5(C)CCC(N)C(C)(C)[C@@H]5CC[C@]43C)[C@@H]12 (stereo not given in full) | -71.2% (active) |
| C=CC1(C)C(O[Si](C)(C)C(C)(C)C)CC2C3OC(=O)NC31c1cccc3c1[C@H](C(=O)N3C)C2(C)C (stereo not given in full) | 27.7% (inactive) |
| O=C1/C(=C/c2ccc(C(F)(F)F)cc2)COc2ccc(O)c(O)c21 | 4.91% (active) |
| Cc1ccccc1CNc1c2ccccc2nc2ccccc12 | 6.93% (active) |
| CCCCC(=O)Nc1ncc(Cc2ccccc2Cl)s1 | 17.8% (inactive) |
| C=CCn1c(SCC(=O)Nc2ccc(C(=O)/C=C/c3cc(OC)c(OC)c(OC)c3)cc2)nnc1-c1cc(-c2ccc(OC)cc2)nc2ccccc12 | 64.4% (inactive) |
| N#Cc1c(NC(=O)c2cccs2)[n+]([O-])c2ccc(Cl)cc2[n+]1[O-] | 101% (inactive) |
| CCOC(=O)c1c2c(n3c1NCC3)-c1ccccc1C2=O | 90.6% (inactive) |
| COc1ccc(NC(=O)c2cccc(C3CCc4c(cc(OC)c(OC)c4OC)O3)c2)cc1 (stereo not given) | 11.3% (inactive) |
| C[C@@H](CO)[C@@H]1CC[C@]2(C(=O)N3CCN(C)CC3)CC[C@]3(C)[C@H](CC[C@@H]4[C@@]5(C)CC[C@H](O)C(C)(C)[C@@H]5CC[C@]43C)[C@@H]12 | 42.1% (inactive) |
| COc1ccc(NC(=O)c2ccc(C(=O)Nc3ccc(OC)cc3OC)cc2)c(OC)c1 | 75.2% (inactive) |
| CCN(CC)CCCC(C)Nc1ccc2cc(OC)ccc2n1 (stereo not given) | 84.2% (inactive) |
| CCN(C(=O)N1CCN(c2cc3c(cc2F)c(=O)c(C(=O)O)cn3C2CC2)CC1)c1nc(-c2ccc(C)cc2)cs1 | 6.09% (active) |
| CCOC(=O)n1cc(-c2nonc2-c2cn(C)c3ccccc23)c2ccccc21 | 21.6% (inactive) |
| O=C1c2cccnc2C(=O)c2c1c(C(=O)OCCCN1CCCCC1)c1ccccn21 | -42% (active) |
| Cc1ccc(Nc2nc(-c3ccc(F)cc3)c(C#N)c(=O)n2C)cc1 | 56.1% (inactive) |

| SMILES | growth |
| --- | --- |
| COc1cc(/C=C2\C(=O)N(c3c(Cl)cccc3Cl)c3ccccc32)cc(OC)c1OCCCCCCn1c2ccccc2c(=O)c2ccccc21 | 92% (inactive) |
| CSCCC(NC(=O)c1ccccc1)C(=O)N/N=C1\S/C(=C/c2ccc(Cl)cc2)C(=O)N1C (stereo not given) | 83.9% (inactive) |
| CC1(C)CCC(S(=O)(=O)c2ccc3c(c2)/C(=N\O)c2cc(S(=O)(=O)N4CCN(c5ccc(F)cc5O)CC4)ccc2-3)CC1 | -67.9% (active) |
| Cc1cscc(C)c1=S | 59.4% (inactive) |
| O=C(O)C1CN(c2cccc(Cl)c2)N(c2cccc(Cl)c2)C1=O (stereo not given) | 91.8% (inactive) |
| CCNC(=O)Oc1ccc(/C(=C(/C)Cc2ccc(OC)cc2)c2ccc(OCCN3CCCC3)cc2)cc1 | 29% (inactive) |
| CC[C@H](C)[C@H](NC(=O)[C@H](CCCNC(=N)N)NC(=O)[C@H](Cc1c[nH]c2ccccc12)NC(=O)[C@@H](NC(=O)[C@H](CCCCN)NC(=O)[C@H](CCCCN)NC(=O)[C@@H](NC(=O)[C@@H](NC(=O)[C@@H](NC(=O)[C@H](CCCCN)NC(=O)[C@H](Cc1ccccc1)NC(=O)[C@H](CCCCN)NC(=O)[C@H](CCCCN)NC(=O)[C@H](Cc1ccccc1)NC(=O)[C@@H](NC(=O)[C@@H](N)CCCCN)[C@@H](C)CC)[C@@H](C)O)[C@@H](C)CC)[C@@H](C)CC)C(C)C)C(=O)N[C@@H](Cc1ccccc1)C(=O)NCC(=O)N[C@@H](CCCNC(=N)N)C(=O)N[C@@H](Cc1ccccc1)C(N)=O | -17% (active) |
| CC1O[C@@H]2C[C@@](O)([C@H]1O)n1c3ccccc3c3c4c(c5c6ccccc6n2c5c31)C(=O)NC4=O (stereo not given in full) | 22.3% (inactive) |
| Cc1nc2sc(C(=O)Nc3cccc(Cl)c3)c(N)c2cc1C(O)c1ccccc1 (stereo not given) | 21.9% (inactive) |
| CC(C(=O)O)n1c(O)c(C=Nc2cccnc2)sc1=S (stereo not given) | 86.7% (inactive) |
| O=C(N/N=C/c1ccc(Cl)cc1Cl)c1ccc2nc(-c3ccc(Cl)cc3)[nH]c2c1 | -20% (active) |
| O=C(Cn1nnc([N+](=O)[O-])n1)c1ccccc1 | 80.9% (inactive) |
| O=C1NC(=Nc2ccc(O)cc2)S/C1=C\c1cccs1 | 11.8% (inactive) |
| NC(=O)c1ccc(NC(=O)c2oc3ccccc3c2-c2cnn(-c3ccccc3)c2)cc1 | -1.73% [50 µM] (active) |
| CCOC(=O)/C=C/c1c(C)[nH]c(=O)[nH]c1=O | 69.6% (inactive) |
| Cc1cccc(NC(=O)CSc2nc3ccc([N+](=O)[O-])cc3[nH]2)c1 | 86.5% (inactive) |
| NS(=O)(=O)c1ccc(N/C=C/C(=O)c2cc3ccccc3oc2=O)cc1 | 68.8% (inactive) |
| C=CC(C)(O)CC/C=C(\CO)C(=O)OC1C(C)OC(O[C@](C)(C=C)CC/C=C(\CO)C(=O)O[C@H]2C[C@@]3(C(=O)OC4OC(CO)C(O)C(O)C4OC4OC(C)C(OC5OC(CO)C(O)C5O)C(OC5OC(CO)C(O)C(O)C5O)C4O)C(CC2(C)C)C2=CCC4[C@@]5(C)CC[C@H](OC6OC(COC7OC(C)C(O)C(O)C7OC7OCC(O)C(O)C7O)C(O)C(O)C6NC(C)=O)C(C)(C)C5CC[C@@]4(C)[C@]2(C)C[C@H]3O)C(O)C1O (stereo not given in full) | -50% (active) |
| Nc1nc(C(=O)N/N=C/c2ccc(N3CCOCC3)cc2)nn1-c1ccc(S(N)(=O)=O)cc1 | 103% (inactive) |
